Screening results deposited in PubChem BioAssay by National Center for Advancing Translational Sciences (NCATS).
Compounds with a hit are over-represented: about 2.4% of the library has one in this group of screens.
Pol iota inh: blocks human DNA polymerase iota activity; Potency, µM (titrated, usually from 115 µM), inactives show at the top dose activity, negative = inhibition, most hits filed as inhibitors; actives 1% (n = 390,000); Pol iota fluorescent replication assay, 10 min; Q9UNA4
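Pol iota at 10 nM preincubated 15 min with compounds at room temperature; reaction started with fluorescent substrate, 50 nM final. Fluorescence read kinetically at 0 and 10 min; buffer-only wells as negative control.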
Pol beta inh: blocks human DNA polymerase beta activity; P06746; actives 1.3% (n = 340,000); Potency, µM (titrated, usually from 114 µM), inactives show at the top dose activity change, negative = inhibition, hits mostly inhibitors; Pol beta primer extension/strand displacement, fluorescence kinetic; also: % is scaled to controls: 0 for no effect and ±100 for the full control effect
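Pol beta (10 nM) was preincubated with compound for 15 min at room temperature. The reaction was then started with 50 nM substrate and read immediately and after a further 10 min at room temperature.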
WRN helicase inh: blocks human WRN helicase; Potency, µM (doses to about 114 µM), without a hit: at the highest dose activity change, negative = inhibition, most hits filed as inhibitors; actives 0.46% (n = 360,000); WRN helicase unwinding, fluorescent forked duplex, kinetic; Q14191; also: % is scaled to controls: 0 for no effect and ±100 for the full control effect; nearly all actives have a fitted effect of over 55% in size
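WRN at 20 nM final was preincubated with compound for 15 min at room temperature; reaction started with 100 nM forked duplex oligonucleotide carrying fluorophore and quencher plus 2 mM ATP (final). Unwinding followed kinetically by red fluorescence (ex 525/em 598 nm).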
Pol kappa inh: inhibitors of human DNA polymerase kappa | AID 588579 | Q9UBT6 | purified Pol kappa, fluorescent DNA synthesis assay, 10 min | actives 0.53% (n = 400,000) | Potency, µM (series often up to 107 µM), inactives show at the highest dose activity, negative = inhibition, actives largely listed as inhibitors; also: % is scaled to controls: 0 for no effect and ±100 for the full control effect
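Activity was followed as the change in fluorescence between reads at 0 and 10 min after starting the reaction with 50 nM substrate. Beforehand, 10 nM polymerase had been preincubated with compound for 15 min at room temperature.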
FEN1 inh: human FEN1 inhibition | P39748 | Recombinant FEN1 flap cleavage, fluorescence, 15 min | Potency, µM (series often up to 114 µM), inactives show at the highest dose activity change, negative = inhibition, most hits filed as inhibitors | actives 0.35% (n = 390,000) | AID 588795; also: % is scaled to controls: 0 for no effect and ±100 for the full control effect; nearly all actives have a fitted effect of over 65% in size
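Recombinant FEN1 (10 nM) was preincubated with pin-transferred compounds for 15 min at room temperature, then flap DNA substrate (50 nM final) was added. Plates were read at 0 and 15 min, and normalized concentration–response data were fitted to a four-parameter Hill equation.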
POLH inh: inhibitors of human DNA polymerase eta | recombinant Pol eta, fluorescent DNA replication assay | Potency, µM (series often up to 114 µM), for the others: top-dose activity change, negative = inhibition, usual class: inhibitors | actives 1.2% (n = 390,000) | AID 588591; also: % is scaled to controls: 0 for no effect and ±100 for the full control effect
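Fluorescent replication assay: 50 nM final substrate added after a 15 min room-temperature compound preincubation with 10 nM enzyme. Signal taken at 0 min and again at 10 min.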
TbPGK inh: TbPGK inhibition, hit validation; Potency, µM (titrated, usually from 57.5 µM), without a hit: top-dose activity change, negative = inhibition, hits mostly inhibitors; shares compounds with Pol kappa inh; TbPGK coupled GAPDH assay, Kinase-Glo luminescence; actives 79% (n = 500); also: % is scaled to controls: 0 for no effect and ±100 for the full control effect; nearly all actives have a fitted effect of over 65% in size
Target sequence (P07378 whole entry, looked up): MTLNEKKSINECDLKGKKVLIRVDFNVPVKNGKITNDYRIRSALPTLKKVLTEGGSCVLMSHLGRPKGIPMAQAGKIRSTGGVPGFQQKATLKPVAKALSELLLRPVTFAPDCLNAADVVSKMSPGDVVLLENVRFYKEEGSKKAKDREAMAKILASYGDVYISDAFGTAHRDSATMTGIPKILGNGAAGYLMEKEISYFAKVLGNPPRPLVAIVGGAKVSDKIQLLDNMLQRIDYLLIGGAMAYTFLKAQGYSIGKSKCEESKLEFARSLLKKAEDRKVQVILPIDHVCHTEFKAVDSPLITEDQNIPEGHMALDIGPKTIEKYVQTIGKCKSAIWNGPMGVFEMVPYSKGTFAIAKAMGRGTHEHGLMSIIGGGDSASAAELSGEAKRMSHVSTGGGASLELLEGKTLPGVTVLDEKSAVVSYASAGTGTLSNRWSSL
POLI cherry-pick: Inhibitors of human DNA polymerase iota, confirmation; Pol iota primer extension, TAMRA/BHQ fluorescence; actives 77% (n = 1,500); AID 720496; shares compounds with Pol kappa inh; Potency, µM, usual class: inhibitors
* marks the source's active call; other numbers are inactive results; i = inactive; ? = inconclusive; . = not tested or not shown; [ ] = another dose, or the depositor's remark. Calls follow the shape of the dose curve; as a rule, active = well fitted curve in the direction sought with a large enough effect; inconclusive = small, poorly fitted or top-dose-only effect, or another doubt; inactive = no such curve, though single readings can be large; an effect the other way counts as inactive or inconclusive. Potency is read from the fitted curve at half-maximal effect.

SMILES	Pol iota inh	Pol beta inh	WRN helicase inh	Pol kappa inh	FEN1 inh	POLH inh	TbPGK inh	others
CCOC(=O)/C(C)=N/NC(=O)c1ccc([N+](=O)[O-])cc1	8.3%	25.1%	?	3.1%	-1.0%	-5.5%	.
CC(C)CC(=O)C(=O)O	-5.6%	.	1.6%	-1.4%	-2.1%	-1.9%	.
Cc1csc2c(=O)sc(NC(=O)c3cccs3)nc12	?	?	?	5.9%	?	?	25.9µM*
Cc1ccc(NC(=O)c2sccc2C)nc1	9.0%	8.9%	12.0%	3.1%	-0.4%	-7.6%	13µM*
COc1ccc(NC(=O)CC2Nc3ccccc3NC2=O)c([N+](=O)[O-])c1 (centres undefined)	119.7%	23.5%	-7.2%	-13.4%	-9.8%	-17.9%	.
CN1c2ccccc2C(C)(C)C12C=Nc1c(ccc3ccccc13)O2 (centres undefined)	?	2.3%	?	-3.3%	-16.9%	-18.0%	.
CCc1cccc(CC)c1NC(=O)C1CCC(CNS(=O)(=O)c2cccc3nsnc23)CC1 (centres undefined)	10.7%	41.0%	.	2.5%	-8.4%	-7.8%	.
CCN(CC)c1ccc(C(=C2C=CC(=[N+](CC)CC)C=C2)c2ccc(N(CC)CC)cc2)cc1	2.4%	.	-12.8%	6.1%	?	-17.3%	16.3µM*
O=C(O)C1Nc2c(O)cccc2C2C=CCC12 (centres undefined)	?	1.58µM*	11.2µM*	10µM*	39.8µM*	1.26µM*	3.26µM*
CCOc1ccc(N2CC(C(=O)Nc3c(C)n(C)n(-c4ccccc4)c3=O)CC2=O)cc1 (centres undefined)	97.8%	0.8%	-5.5%	-7.7%	5.0%	-13.6%	.
NC(=O)c1ccc(-n2nnnc2SCC(=O)Nc2ccc(N3CCOCC3)c(Cl)c2)cc1	-6.6%	-21.1%	8.7%	-2.9%	1.3%	-12.3%	.
CCCCn1c(N)c(-c2nc3ccccc3o2)c2c([N+](=O)[O-])nn(C)c(=O)c21	?	?	?	-11.2%	?	?	.	POLI cherry-pick=42.3*
Cc1cc(C)cc(NC(=O)CCNC(=O)c2ccc([N+](=O)[O-])cc2)c1	7.6%	5.3%	-4.7%	3.5%	2.1%	-15.1%	.
COc1cc(/C=C2\SC(=S)N(NS(=O)(=O)c3ccccc3)C2=O)cc(OC)c1OC	-4.3%	30.4%	-26.9%	-16.4%	-16.1%	1.4%	.
O=C(Nc1ccccn1)c1cc2ccccc2o1	23.7%	0.9%	-1.6%[57.1 µM]	-3.0%	-12.7%	-6.0%	16.3µM*
C=C(C)C(=O)Nc1cccc(C2=NOC3(C2)C[C@@H](C(N)=O)N(C(=O)c2cc([N+](=O)[O-])cc([N+](=O)[O-])c2)C3)c1 (some centres undefined)	?	14.1µM*	-20.8%	?	12.6%	20µM*	?
COc1cccc(C(=O)c2cn(CC(=O)Nc3cccc(C(F)(F)F)c3)c3nc(C)ccc3c2=O)c1	-12.9%	-10.1%	.	-3.1%	-11.1%	-9.8%	.
COC(=O)c1cc(=O)c2c([N+](=O)[O-])ccc(OC)c2o1	127.0%	0.5%	-12.3%	-0.4%	0.2%	-4.2%	.
c1ccc(C2=NNC(=NC3CC3)SC2)cc1	?	11.4%	0.3%	-8.5%[60.1 µM]	-1.7%	-1.3%	16.3µM*
Cn1c(SCC(=O)c2ccc3c(c2)Cc2ccccc2-3)nnc1-c1ccccc1	?	?	?	-6.4%	-5.7%	8.91µM*	.	POLI cherry-pick=42.3*
COc1ccc2c(c1)CC(C(=O)NCCN1CCN(c3ccccc3F)CC1)CO2 (centres undefined)	12.1%	7.7%	.	-11.7%[60.1 µM]	16.8%	-11.1%	.
O=C(Oc1cc(=O)oc2c1c(=O)n1c3c(cccc23)CC1)c1ccc(F)cc1	?	?	-13.1%	0.8%	-9.8%	-15.1%	.	POLI cherry-pick=10.6*
COc1ccc(C(=O)NC(=S)Nc2ccc3c(c2)Cc2ccccc2-3)cc1	8.3%	-13.4%	6.4%	-2.3%	4.3%	-4.1%	.
CCc1c(C)sc2nc3c(C(=O)N4CCOCC4)cc(C(=O)c4ccccc4O)cn3c(=O)c12	50.6%	27.7%	-9.5%	-5.6%	4.2%	-9.9%	.
COCC1CCN(C(=O)c2ccc3oc(CCCc4ccccc4)nc3c2)C1 (centres undefined)	29.2%	-0.9%	-19.6%	-1.9%	4.9%	-18.2%	.
SMILES	Pol iota inh	Pol beta inh	WRN helicase inh	Pol kappa inh	FEN1 inh	POLH inh	TbPGK inh	others
CCCS(=O)(=O)c1cnc(C2COc3ccccc3O2)nc1N (centres undefined)	-9.0%	1.1%	-2.6%	-16.6%	15.5%	-7.1%	18.3µM*
COC(=O)CCC(=O)OC1(C)C(=O)C2=CN(CCCCO)C(c3ccc(OC)cc3)=CC2=C(Br)C1=O (centres undefined)	.	-13.1%	.	.	.	.	.
COc1ccc(-c2nc(SCC(=O)Nc3ccc4c(c3)OCCO4)c(-c3ccc(F)cc3)[nH]2)cc1OC	i	2.6%	.	45.1%	4.8%	-23.8%	.
COc1cc2c(ccc3cc(OC)c(OC)c(O)c32)cc1O	?	1.41µM*	17.8µM*	7.94µM*	22.4µM*	3.16µM*	1.46µM*
N#Cc1c(-c2ccccc2)c(C#N)c2nc3ccccc3n2c1N	15.8µM*	-8.3%	-9.8%[11.6 µM]	-34.8%	-4.3%	-6.3%	.	POLI cherry-pick=?
c1ccc(-c2noc(-c3ccncc3)n2)nc1	29.0%	28.2%	9.8%	4.2%	-2.4%	-11.9%	18.3µM*
CSc1ccccc1NC(=O)COC(=O)/C=C/c1ccco1	?	.	?	0.0%	4.5%	?	.
N#C/C(=C/c1ccc(OCc2ccc(C(=O)O)cc2)cc1)C(=O)Nc1ccccc1	10.5%	1.7%	-16.8%	4.0%	?	?	.
Nc1nc(SCCO)[nH]c(=O)c1NC(=O)c1ccc(Br)o1	82.2%	-2.0%	-8.0%	7.2%	0.6%	-16.4%	.
c1ccc(-c2noc(-c3ccc4c(c3)OCO4)n2)nc1	5.8%	?	-5.1%	-3.9%	-2.0%	-4.7%	5.8µM*
Fc1cccc(/C=N/Nc2nccnc2Cl)c1	7.1%	7.4%	0.0%	-2.7%	-10.1%	-7.5%	16.3µM*
Cn1c(=O)cc(Nc2ccccc2)[nH]c1=O	136.5%	-6.2%	-28.3%	-7.9%	4.0%	-5.0%	.
CCNC(=O)C1CC(=O)N(Cc2ccc3c(c2)OCO3)C(=Nc2ccc(F)cc2)S1 (centres undefined)	-9.7%	?	-9.9%[57.1 µM]	-7.2%	-8.8%	-0.1%	.
O=C(CCc1nc2sc3c(c2c(=O)[nH]1)CCCC3)NCCOc1ccccc1	?	.	-17.2%	-22.8%	-1.1%	?	.
CCN(CC)C(=O)CSC1=N/C(=C/c2ccco2)C(=O)N1c1ccc(OC)c(Cl)c1	-15.6%	?	-23.5%	-12.0%	6.8%	?	.
O=C(c1ccccc1)c1ccc(O)c(O)c1O	28.2µM*	.	28.2µM*	22.4µM*	?	8.91µM*	5.8µM*
